Source: PubChem BioAssay AID1063 (University of Pittsburgh Molecular Library Screening Center, 2008)
The whole screen tested about 200,000 compounds, of which about 18,000 (9%) were called active. Shown is part of a subset that was picked to be rich in actives. Values without a mark were called inactive. No stated cut-off is given here; in the data, active means inhibition above about 50%; inactive means the rest.

test: antileishmanial activity against promastigotes – primary screen (AID 1063); conditions: Leishmania major promastigotes, resazurin fluorescence viability; at 10 µM; hits give high values;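 further: promastigotes grown with compound for 44 hours at 28 °C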

**Q.** For `Cc1cccc(-n2cc(CN3CCN(C(=O)c4ncn[nH]4)CC3)c(-c3cccc(F)c3)n2)c1`, which inhibition is on record?
**A.** 89.9% (active)

**Q.** Which inhibition does the source give for `COCCNc1nc2nonc2nc1N1CCCC1c1nccs1` (stereo not drawn) here?
**A.** -4.44%

**Q.** Which inhibition does the source give for `CCN(CC)c1ccc(/C=N/Nc2nc(C)cc(=O)[nH]2)cc1` here?
**A.** -1.36%

**Q.** With `N#Cc1ccc(OCc2nnc(-c3ccc([N+](=O)[O-])cc3)o2)cc1` as the compound, how does the inhibition read?
**A.** -3.9%

**Q.** Which inhibition does the source give for `Cc1oc(-c2ccccc2F)nc1CS(=O)(=O)CC(=O)NCCCN(C)C1CCCCC1` here?
**A.** 2.98%

**Q.** With `Cc1ccc(CSc2nc3[nH]ncc3c(=O)[nH]2)cc1` as the compound, how does the inhibition read?
**A.** -3.25%

**Q.** With `O=C(Nc1cccnc1)c1cccc(S(=O)(=O)N2CCCC2)c1` as the compound, how does the inhibition read?
**A.** -5.74%

**Q.** With `COc1ccc(C/C(C)=N/NC(=O)c2cc(C)oc2C)cc1` as the compound, how does the inhibition read?
**A.** 2.67%

**Q.** For `COc1ccc(OCC(=O)Nc2cc(C)c(Cl)cc2OC)c([N+](=O)[O-])c1`, which inhibition is on record?
**A.** 0.64%

**Q.** For `O=C(O)CC(SCC(=O)Nc1ccc(Br)cc1)C(=O)O` (stereo not drawn), which inhibition is on record?
**A.** -3.9%

**Q.** For `Cc1ccc(C(C)(C)C)c(OCCCCN2CCCC2)c1`, which inhibition is on record?
**A.** 87.1% (active)

**Q.** For `COc1ccc(COC(=O)c2n[nH]c3ccccc23)cc1F`, which inhibition is on record?
**A.** 97.5% (active)

**Q.** For `Cc1cccc(C)c1NC(=O)C1(C)c2cccc[n+]2CC(=O)N1Cc1cccs1` (stereo not drawn), which inhibition is on record?
**A.** 13.1%

**Q.** With `CCN(CC)CCNc1nc(-c2ccc(OC(F)F)cc2)c(C)s1` as the compound, how does the inhibition read?
**A.** 99.4% (active)

**Q.** With `Cn1c(=O)c2c(ncn2CC(COCc2ccccc2Cl)OCc2ccccc2Cl)n(C)c1=O` (stereo not drawn) as the compound, how does the inhibition read?
**A.** 96.2% (active)

**Q.** With `COC(=O)CN1C(=O)N/C(=C/c2ccc(OC)c(C)c2OC)C1=O` as the compound, how does the inhibition read?
**A.** -9.01%

**Q.** With `Cc1ccc(OCCCn2c(=O)oc3ccccc32)cc1` as the compound, how does the inhibition read?
**A.** -3.5%

**Q.** Which inhibition does the source give for `Cc1ccc(C(=O)Cn2cccn2)cc1` here?
**A.** -1.93%

**Q.** Which inhibition does the source give for `CCc1ccc(-n2c(SCc3cc(=O)n4cc(Br)ccc4n3)nc3[nH]ncc3c2=O)cc1` here?
**A.** 56.9% (active)

**Q.** For `CCN(Cc1nc2ccccc2c(=O)[nH]1)Cc1cc(=O)oc2cc(C)c(C)cc12`, which inhibition is on record?
**A.** 73.8% (active)

**Q.** Which inhibition does the source give for `COC(=O)C1=C(C)N(c2ccc(C)cc2)/C(=C/c2ccc(O)cc2)C1=O` here?
**A.** 97.8% (active)

**Q.** Which inhibition does the source give for `CCn1cc(C(=O)NCC2CCCO2)c(=O)c2cc(S(=O)(=O)N3CCCCC3)ccc21` (stereo not drawn) here?
**A.** 10.9%

**Q.** With `COc1ccc(C)cc1NC(=O)c1ccc(-c2ccc(C(C)=O)cc2)o1` as the compound, how does the inhibition read?
**A.** -4.3%

**Q.** Which inhibition does the source give for `Cc1nn(C)c(C)c1S(=O)(=O)N1CCC(CO)(Cc2ccc(Cl)cc2)CC1` here?
**A.** 2.5%

**Q.** Which inhibition does the source give for `Cc1ccc(C(=O)N2CCCC(c3ccccc3)=N2)cc1` here?
**A.** 16.1%

**Q.** Which inhibition does the source give for `O=C(CSc1ccc(-c2cccs2)nn1)Nc1ccccc1F` here?
**A.** 10.6%

**Q.** With `CCCNC(=S)N1CCC(NC(=O)C23CC4CC(CC(C4)C2)C3)CC1` as the compound, how does the inhibition read?
**A.** -3.43%

**Q.** With `Cn1c(=O)c2c(ncn2CC(=O)N2CCN(c3ccccc3)CC2)n(C)c1=O` as the compound, how does the inhibition read?
**A.** -3.01%

**Q.** For `COc1ccc(C2CC(c3ccccc3)=NN2C(=O)COC(=O)COc2ccccc2)cc1` (stereo not drawn), which inhibition is on record?
**A.** 2.56%

**Q.** With `CN(C)/C=C(/C(=O)c1ccccc1Cl)S(C)(=O)=O` as the compound, how does the inhibition read?
**A.** 3.15%

**Q.** For `CCc1nnc(NC(=O)Cc2cccs2)s1`, which inhibition is on record?
**A.** -5.86%

**Q.** For `COc1ccc(-c2nn(-c3ccccc3)cc2C(=O)Nc2nccs2)cc1OC`, which inhibition is on record?
**A.** 21.8%

**Q.** Which inhibition does the source give for `COc1ccccc1CC(NC(C)=O)C(=O)NC1CCN(C(=O)Nc2ccccc2Cl)CC1` (stereo not drawn) here?
**A.** -3.45%

**Q.** With `COc1ccc(CNC(=O)CN2CCC(n3nnc4cc(F)ccc43)CC2)cc1` as the compound, how does the inhibition read?
**A.** 2.66%

**Q.** With `COc1cc(/C=N\NC(=O)CNC(=O)c2cccc([N+](=O)[O-])c2)ccc1O` as the compound, how does the inhibition read?
**A.** 8.51%

**Q.** With `CCOc1ccccc1C(=O)NCc1ccco1` as the compound, how does the inhibition read?
**A.** -8.32%

**Q.** Which inhibition does the source give for `CCCNS(=O)(=O)c1ccc2c(c1)CCCN2C(C)=O` here?
**A.** -1.63%

**Q.** For `CC(=O)c1ccc(NC(=O)C(C)NCc2ccc(Cl)cc2)cc1` (stereo not drawn), which inhibition is on record?
**A.** -2.38%

**Q.** With `Cc1ccccc1-n1nc(SCC(=O)O)sc1=S` as the compound, how does the inhibition read?
**A.** -4.01%

**Q.** For `O=C(NCCOc1ccccc1F)Nc1ccc(Br)cc1`, which inhibition is on record?
**A.** 1.12%

**Q.** Which inhibition does the source give for `CN(C)S(=O)(=O)c1cccc(NC(=O)COC(=O)/C=C/c2cccs2)c1` here?
**A.** -4.76%

**Q.** Which inhibition does the source give for `COc1cccc2cc(S(=O)(=O)c3ccc(C)cc3)/c(=N/NS(=O)(=O)c3ccc(C)cc3)oc12` here?
**A.** -0.64%

**Q.** With `O=C(CCN1CCN(c2ccccc2)CC1)NNC(=S)Nc1ccccc1` as the compound, how does the inhibition read?
**A.** -9.65%

**Q.** Which inhibition does the source give for `CCC(=O)NCCc1nc2ccccc2n1CC` here?
**A.** -0.68%

**Q.** Which inhibition does the source give for `c1ccc(C2=Nc3cccc4cccc(c34)N2)cc1` here?
**A.** 19.1%

**Q.** For `COc1ccccc1NC(=S)N1CCC(NC(=O)C23CC4CC(CC(C4)C2)C3)CC1`, which inhibition is on record?
**A.** 94.4% (active)

**Q.** With `COc1ccc(-n2cc(CNC3CCOCC3)c(-c3cccc(F)c3)n2)cc1` as the compound, how does the inhibition read?
**A.** 31.6%

**Q.** For `O=C(NCc1ccccn1)c1cc(Br)ccc1Cl`, which inhibition is on record?
**A.** 17.5%
